Laboratory results taken from PubChem BioAssay (Tox21).
Records with an inconclusive call do not appear. The source made the active and inactive calls. Unless noted, calls follow the shape of the dose curve; as a rule, active = well fitted curve in the direction sought with a large enough effect in the repeat runs; inconclusive = weak or mixed curves; inactive = flat fitted curve, though single readings scatter.

Assays:
[1] = qHTS assay to test for compound auto fluorescence at 535 nm (green) in HEK293 cells (AID 720680)
[2] = qHTS assay to test for compound auto fluorescence at 460 nm (blue) in HEK293 cell free culture (AID 720681)
How it was run: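 Test compounds were pinned into cell-free culture medium (DMEM with 10% FBS) and fluorescence was read directly at Ex/Em 405/460 nm. Signals were expressed as fluorescence equivalents of triamterene, with DMSO vehicle as control.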

[3] = qHTS assay to test for compound auto fluorescence at 535 nm (green) in HEK293 cell free culture (AID 720682)
How it was run: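 Using fluorescein as calibrant, autofluorescence was quantified at 485/535 nm in cell-free DMEM containing 10% FBS after pintool addition of compound or vehicle.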

[4] = qHTS assay to test for compound auto fluorescence at 590 nm (red) in HEK293 cell free culture (AID 720683)
How it was run: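 Tox21 10K library compounds were pinned into cell-free DMEM with 10% FBS and fluorescence was read at excitation 540 nm. Activity is expressed as Rose Bengal sodium equivalency.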

[5] = qHTS assay to test for compound auto fluorescence at 590 nm (red) in HepG2 cell free culture (AID 720684)
How it was run: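 Measured in medium alone (MEM containing 10% FBS) following pintool addition of compound; emission at 590 nm with 540 nm excitation, referenced to Rose Bengal sodium.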

[6] = qHTS assay to test for compound auto fluorescence at 460 nm (blue) in HepG2 cell free culture (AID 720685)
How it was run: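 Compound (23 nL) or DMSO pinned into cell-free MEM with 10% FBS; blue fluorescence read at 405/460 nm excitation/emission, expressed as auto-fluorescence equivalency to triamterene.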

[7] = qHTS assay to test for compound auto fluorescence at 535 nm (green) in HepG2 cell free culture (AID 720686)
[8] = qHTS assay to test for compound auto fluorescence at 460 nm (blue) in HepG2 cells (AID 720687)
How it was run: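 Cells (2,000/well in MEM with 10% FBS) attached overnight at 37 C, then were exposed to compound or DMSO for 1 hr at 37 C, 5% CO2. Fluorescence read at Ex/Em 405/460 nm, expressed as triamterene-equivalent signal.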

[9] = target: Glucocorticoid receptor (Homo sapiens) (UniProt P04150); test: qHTS assay to identify small molecule agonists of the glucocorticoid receptor (GR) signaling pathway (AID 720691; active = well fitted activation curve with a large enough effect in the signal ratio in the repeat runs, not every such curve was filed as active; the % refers to the signal ratio)
How it was run: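 GR-bla HeLa cells carrying a GRE-driven beta-lactamase reporter, exposed to compounds for 18 h at 37 C. Reporter activation read as fluorescence after 2 h with LiveBLAzer B/G FRET substrate at room temperature.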

[10] = target: Glucocorticoid receptor (Homo sapiens) (UniProt P04150); test: qHTS assay to identify small molecule antagonists of the glucocorticoid receptor (GR) signaling pathway (AID 720692; active = well fitted inhibition curve with a large enough effect in the signal ratio in the repeat runs, not every such curve was filed as active; the % refers to the signal ratio)
How it was run: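 GR-bla HeLa cells carrying a GRE-driven beta-lactamase reporter received compound after 4 h plating, then dexamethasone (5 nM final). After 18 h at 37C, the FRET substrate was loaded for 2 h at room temperature and fluorescence read.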
% is scaled to controls: 0 for no effect and ±100 for the full control effect.

Glucocorticoid receptor (Homo sapiens), sequence (P04150 whole entry, looked up): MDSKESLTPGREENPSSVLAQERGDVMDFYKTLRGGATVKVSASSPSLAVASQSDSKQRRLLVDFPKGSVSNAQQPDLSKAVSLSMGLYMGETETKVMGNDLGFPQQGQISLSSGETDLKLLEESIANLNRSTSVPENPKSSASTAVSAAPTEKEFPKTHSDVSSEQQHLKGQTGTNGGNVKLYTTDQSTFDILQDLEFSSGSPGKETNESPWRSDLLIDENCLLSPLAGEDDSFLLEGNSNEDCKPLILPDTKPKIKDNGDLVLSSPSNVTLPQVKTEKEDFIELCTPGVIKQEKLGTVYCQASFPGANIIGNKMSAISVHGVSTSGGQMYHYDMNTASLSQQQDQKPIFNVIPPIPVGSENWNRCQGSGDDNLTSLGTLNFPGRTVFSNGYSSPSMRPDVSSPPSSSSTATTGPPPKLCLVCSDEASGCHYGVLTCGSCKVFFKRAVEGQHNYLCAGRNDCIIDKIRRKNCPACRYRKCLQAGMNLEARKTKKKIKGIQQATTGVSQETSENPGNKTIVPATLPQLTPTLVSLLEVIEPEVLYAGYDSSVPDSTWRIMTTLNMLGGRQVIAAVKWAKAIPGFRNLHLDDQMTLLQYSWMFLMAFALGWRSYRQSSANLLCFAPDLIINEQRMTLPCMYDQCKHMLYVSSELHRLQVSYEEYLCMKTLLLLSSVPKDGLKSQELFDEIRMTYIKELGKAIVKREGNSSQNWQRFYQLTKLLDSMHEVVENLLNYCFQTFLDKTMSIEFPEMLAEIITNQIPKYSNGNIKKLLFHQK

CCCCCCCCCCCCCCCC(=O)OC
inactive: fluorescence, % of fluorescein [1] -0.0119% [at 18.6 µM] | fluorescence, % of fluorescent control [2] -0.0484% [at 18.6 µM] | activity change [3] -0.0305% [at 18.6 µM] | fluorescence, % of fluorescent control [4] -0.033% [at 18.6 µM] | fluorescence, % of Rose Bengal [5] 0.0231% [at 18.6 µM] | fluorescence, % of fluorescent control [6] -0.0427% [at 18.6 µM] | fluorescence, % of fluorescein control [7] -0.0231% [at 18.6 µM] | fluorescence, % of fluorescent control [8] 0.0931% [at 18.6 µM] | Potency [9]

NC(=O)CC[C@@H](N)C(=O)O
inactive: outcome [1] | outcome [2] | outcome [3] | outcome [4] | outcome [5] | outcome [6] | outcome [7] | outcome [8] | Potency [9]

C=CCON/C(CCC)=C1\C(=O)CC(C)(C)C(C(=O)OC)=C1O
inactive: outcome [1] | outcome [2] | outcome [3] | outcome [4] | outcome [5] | outcome [6] | outcome [7] | outcome [8] | Potency [9]

COc1ccc(Cl)cc1C
inactive: outcome [1] | outcome [2] | outcome [3] | outcome [4] | outcome [5] | outcome [6] | outcome [7] | outcome [8] | Potency [9] | outcome [10]

Cc1ccc(NC(N)=O)cc1
inactive: outcome [1] | outcome [2] | outcome [3] | outcome [4] | outcome [5] | outcome [6] | outcome [7] | outcome [8] | Potency [9]

CC(=O)SC[C@@H](C)C(=O)N1CCC[C@H]1C(=O)N[C@@H](Cc1ccccc1)C(=O)O
inactive: outcome [1] | outcome [2] | outcome [3] | outcome [4] | outcome [5] | outcome [6] | outcome [7] | outcome [8]

CN1CCN(C(=O)C2CCCCC2)CC1
inactive: outcome [1] | outcome [2] | outcome [3] | outcome [4] | outcome [5] | outcome [6] | outcome [7] | outcome [8] | Potency [9]

Cc1ccc2ccccc2n1
inactive: outcome [1] | outcome [2] | outcome [3] | outcome [4] | outcome [5] | outcome [6] | outcome [7] | outcome [8] | Potency [9]

Cc1ccc(OC(=O)CC(C)C)cc1
inactive: outcome [1] | outcome [2] | outcome [3] | outcome [4] | outcome [5] | outcome [6] | outcome [7] | outcome [8] | Potency [9]

CC(C)(C)OC=O
inactive: outcome [1] | outcome [2] | outcome [3] | outcome [4] | outcome [5] | outcome [6] | outcome [7] | outcome [8] | Potency [9]

CN(C)CCC[C@@]1(c2ccc(F)cc2)OCc2cc(C#N)ccc21
inactive: outcome [1] | outcome [2] | outcome [3] | outcome [4] | outcome [5] | outcome [6] | outcome [7] | outcome [8] | Potency [9]

CC(C)(C)C(=O)NCCCC(=O)O
inactive: outcome [1] | outcome [2] | outcome [3] | outcome [4] | outcome [5] | outcome [6] | outcome [7] | outcome [8]

CCOC(=O)[C@H](CCc1ccccc1)N[C@H]1CS[C@H](c2cccs2)CN(CC(=O)O)C1=O
inactive: outcome [1] | outcome [2] | outcome [3] | outcome [4] | outcome [5] | outcome [6] | outcome [7] | outcome [8] | Potency [9]

CCOC(=O)CC(C(C)=O)C(C)=O
inactive: outcome [1] | outcome [2] | outcome [3] | outcome [4] | outcome [5] | outcome [6] | outcome [7] | outcome [8] | Potency [9]

Cc1cc(C)c(C)c(C)c1
inactive: outcome [1] | outcome [2] | outcome [3] | outcome [4] | outcome [5] | outcome [6] | outcome [8]

O=C(CCBr)N1CCN(C(=O)CCBr)CC1
inactive: outcome [1] | outcome [2] | outcome [3] | outcome [4] | outcome [5] | outcome [6] | outcome [7] | outcome [8] | Potency [9] | outcome [10]

NNC(=O)CCCCC(=O)NN
inactive: outcome [1] | outcome [2] | outcome [3] | outcome [4] | outcome [5] | outcome [6] | outcome [7] | outcome [8] | Potency [9] | outcome [10]

CCOC(=O)CC
inactive: outcome [1] | outcome [2] | outcome [3] | outcome [4] | outcome [5] | outcome [6] | outcome [8]

O=Cc1ccccc1S(=O)(=O)O
inactive: outcome [1] | outcome [2] | outcome [3] | outcome [4] | outcome [5] | outcome [6] | outcome [7] | outcome [8] | Potency [9] | outcome [10]

CC(C)c1cc(C(C)C)cc(C(C)C)c1
inactive: outcome [1] | outcome [2] | outcome [3] | outcome [4] | outcome [5] | outcome [6] | outcome [7] | outcome [8] | Potency [9] | outcome [10]

O=C(O)CCC(=O)Nc1ccc(S(=O)(=O)Nc2nccs2)cc1
inactive: fluorescence, % of fluorescein [1] 0.032% [at 18.6 µM] | fluorescence, % of fluorescent control [2] -0.0604% [at 18.6 µM] | activity change [3] 0.0309% [at 18.6 µM] | fluorescence, % of fluorescent control [4] 0.0244% [at 18.6 µM] | fluorescence, % of Rose Bengal [5] 0.477% [at 18.6 µM] | fluorescence, % of fluorescent control [6] -0.0059% [at 18.6 µM] | fluorescence, % of fluorescein control [7] 0.022% [at 18.6 µM] | fluorescence, % of fluorescent control [8] -0.0217% [at 18.6 µM] | Potency [9] | outcome [10]
